Source: PubChem BioAssay AID1508625 (Wald Lab, School of Medicine, Case Western Reserve …, 2021)

Experiment: small molecules boosting NK-mediated OVCAR3 lysis – imaging, primary NK cells, calcein-AM imaging, primary screen (AID 1508625);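 note: compound given to NK cells 16 h before adding targets at 1.5 to 1 ratio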;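 for z-score: more negative robust z means stronger NK killing of tumor cells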
Conditions: OVCAR3 lysis by primary NK cells, at 5 µM; z-score: measured here: robust Z-score, single-point normalisation

CCCCC1CC(CN2C(=O)NC(C)(C)C2=O)OC1=O (stereo not given)
corrected activity, negative = more killing: -2.13% | z-score: -0.811

COc1c(Cl)cccc1NC(=O)c1cccc2ccccc12
corrected activity, negative = more killing: -3.52% | z-score: -1.31

CC(=O)Nc1ccc(NC(=O)CC2OCC3CCCCN3C2=O)cc1 (stereo not given)
corrected activity, negative = more killing: -5.1% | z-score: -1.95

O=C(CCCCCn1c(=S)[nH]c2cc3c(cc2c1=O)OCO3)N1CCN(c2ccc(Cl)cc2)CC1
corrected activity, negative = more killing: -2.25% | z-score: -0.597

Cc1cc(C)n(C(=O)c2nn(C)cc2I)n1
corrected activity, negative = more killing: -2.43% | z-score: -0.913

CON1C(=O)C(C)(C)N(OC)C(=O)C1(C)C
corrected activity, negative = more killing: 2.31% | z-score: 0.733

COc1ccc(Oc2c(C(F)(F)F)oc3cc(OC(=O)c4ccc(OC)c(OC)c4)ccc3c2=O)cc1
corrected activity, negative = more killing: -1.55% | z-score: -0.672

Cc1ccc(-n2c(O)c(C=C3C=Nc4ccccc43)sc2=O)cc1
corrected activity, negative = more killing: -3.36% | z-score: -1.74

COCCNC(=O)c1c[nH]c2ccc(S(=O)(=O)Nc3ccc4c(c3)OCCO4)cc2c1=O
corrected activity, negative = more killing: -5.25% | z-score: -1.29

COc1ccc(C2=NN(C(=O)c3ccc(Br)o3)C(c3ccc(N(C)C)cc3)C2)cc1OC (stereo not given)
corrected activity, negative = more killing: -3.55% | z-score: -1.9

Cc1noc(C)c1S(=O)(=O)Nc1ccc(C(=O)Nc2cccc(Cl)c2)cc1
corrected activity, negative = more killing: -7.43% | z-score: -1.82

CC(=O)c1ccc(NC(=O)c2ccc(C)c([N+](=O)[O-])c2)cc1
corrected activity, negative = more killing: -3.69% | z-score: -1.31

Cc1ccccc1OCC(=O)Nc1c[nH]c(=O)[nH]c1=O
corrected activity, negative = more killing: -0.837% | z-score: -0.363

COC(=O)c1conc1-c1ccccc1OC
corrected activity, negative = more killing: -3.1% | z-score: -1.35

CN(C)S(=O)(=O)c1ccc(C(O)=C2C(=O)C(=O)N(Cc3cccnc3)C2c2ccc(Cl)cc2)cc1 (stereo not given)
corrected activity, negative = more killing: -2.24% | z-score: -0.973

Cc1ccc2c(c1)NCC(C(=O)O)O2 (stereo not given)
corrected activity, negative = more killing: -4.87% | z-score: -1.31

Cc1ccc(-n2c(C)cc(C(=S)N3CCOCC3)c2C)cc1Cl
corrected activity, negative = more killing: -4.03% | z-score: -1.54

COc1ccc(C(=O)Nc2ccc(NC(=O)c3ccc(C(C)(C)C)cc3)cc2)cc1[N+](=O)[O-]
corrected activity, negative = more killing: -5.92% | z-score: -2.1

COc1ccccc1N1CCN(C(=O)c2ccc(Cn3c(=S)[nH]c4cc5c(cc4c3=O)OCO5)cc2)CC1
corrected activity, negative = more killing: -5.34% | z-score: -1.42

CN1C(=O)c2ccccc2C(C(=O)Nc2ccc3c(c2)OCCO3)C1c1cccs1 (stereo not given)
corrected activity, negative = more killing: -7.21% | z-score: -1.79

Cc1ccc(C=C(NC(=O)c2ccc(C)cc2)c2nc3ccccc3[nH]2)cc1
corrected activity, negative = more killing: -1.41% | z-score: -0.73

C=CCn1c2ccccc2c2nnc(SCc3[nH]c(C(=O)OCC)c(C)c3C(C)=O)nc21
corrected activity, negative = more killing: -1.4% | z-score: -0.435

O=C(CCCn1c(=S)[nH]c2cc3c(cc2c1=O)OCO3)N1CCN(Cc2ccc3c(c2)OCO3)CC1
corrected activity, negative = more killing: -2.04% | z-score: -0.54

Cn1c2ccccc2c(=Nc2ccc(Br)cc2)c2ccccc21
corrected activity, negative = more killing: -4.16% | z-score: -1.48

COc1ccc(CNC(=O)Cn2c(=S)[nH]c3ccccc3c2=O)cc1
corrected activity, negative = more killing: -4.59% | z-score: -1.22

Cc1cccc(N2C(=O)c3ccc(NC(=O)c4ccc(Br)cc4)cc3C2=O)c1
corrected activity, negative = more killing: -3.53% | z-score: -1.25

CCC(C)NC(=O)c1ccc2c(=O)n(Cc3ccccc3OC)c(=S)[nH]c2c1 (stereo not given)
corrected activity, negative = more killing: -7.22% | z-score: -1.91

Cc1ccc(NC(=O)c2cc(S(=O)(=O)NCCc3ccccc3)ccc2F)cc1F
corrected activity, negative = more killing: -5% | z-score: -1.35

O=C1C2CCCCC2C(=O)N1c1cccc2ccccc12 (stereo not given)
corrected activity, negative = more killing: -3.38% | z-score: -0.712

O=C(Nc1ccc2oc(-c3cccc4c(Br)cccc34)nc2c1)c1ccccc1[N+](=O)[O-]
corrected activity, negative = more killing: -6.04% | z-score: -2.14

CCOc1ccc(S(=O)(=O)NC(C)C)c2cccnc12
corrected activity, negative = more killing: -3.65% | z-score: -1.16

O=C(COc1ccccc1Br)NN=Cc1ccccc1Br
corrected activity, negative = more killing: -7.58% | z-score: -2.41

CCOc1ccc(N2CC(C(=O)Nc3cc(C)ccn3)CC2=O)cc1 (stereo not given)
corrected activity, negative = more killing: -3.29% | z-score: -1.23

O=c1c2c(nc3c(-c4ccc(Cl)cc4)c(Cc4ccccc4)[nH]n13)CCC2
corrected activity, negative = more killing: -3.87% | z-score: -2

c1cc2c(cc1Nc1nc(-c3ccc(C4CCCCC4)cc3)cs1)OCO2
corrected activity, negative = more killing: 0.134% | z-score: 0.0696
